# Measured values as given in paper PMC12864922, “TDP-43 directly inhibits mRNA accumulation in neurites through modulation of mRNA stability”.
# Whole data set: some 9,900 sequences, median “r (bound/input frequency ratio)” near 0.7, cut for the highest 2% near 6.5. The sample as a whole holds a higher share of the highest values than the screen did.
# B1: ENSMUSG00000043670.73|Diras1 (ssRNA)
# RNA: GGGAGUUCUACAGUCCGACGAUCGCUUCGAUAUCCGCAUGCUAACACACUGGAGGUUUGAUCCCUGUGGAUCUGAAAACAGGGACCUGGCUAAGGAACUGCUCAUCCCAGUCAGGCCCAGAGAGGUUACCUUGCCUCUCCAUCUCUGUCCCUGUGUGCCCAGCCAUGCCCACUGUCCCUGUCCCUCACAUUCUAUCACUGUGACCUCUGGGGAGUGCCCAUUGACCUCAUCUUCCUUCACUAAUAUCUUAUUUCUUUCACCUGAUCCUGUCCUUUCCCCGUGACCUCUGACCUGUGGCCUUCCCUCUUGCGGUCGCACUAGUGUGGAAUUCUCGGGUGUCAAGG
# B2: ENSMUSG00000004113.197|Cacna1b|112:116 (ssRNA)
# RNA: GGGAGUUCUACAGUCCGACGAUCGCUUCGAUAUCCGCAUGCUACCUCUGCUCAACCAAGUGCCUGAUCUCUGGCUCUGAGCAUCGUGGAUGAGGUACGGCCUCAGGAAGCAUCGGGUGGAUUGGGUGGGAGCUGCUCAGAGCAGCACGGGGGCUACACACUUAGGGACAUUGACAGUGUCCAUCAGCAUGUCAGAGAAGCAGCUGUAGUGCCCGUGUUUCUCCCUGAGUCAUGGGUUCUGAAGAAGCCAGAGCGGCACAAUGCGUGCUUGCAUGAGGCACUUUCAGCCUUUUUAAAUCUGACUCUCUUGCGGUCGCACUAGUGUGGAAUUCUCGGGUGUCAAGG
# B3: ENSMUSG00000090935.575|Synj2bp (ssRNA)
# RNA: GGGAGUUCUACAGUCCGACGAUCGCUUCGAUAUCCGCAUGCUAAUUCAAAUUUUAUGUUUCUUAUAGACUGACUCAAAUAUUCCUACCACCUUAAAAUUAUAUAUGAUGCACCUACCACAUAAAUUAUAAUGUUUAAUGUUUUGAAAAUGGAUUAUAGGUAUUUUUAAGUUUUCAUAAAGUAUUUCUUAUAUUUGUCAUUGUGAAUUAUAUGUAAUUCUAAUAGACACUGUUUGCUUCAGUUGUUUUUGUUUCCUUUUCCUACAGUUUUCUGUGUGGGUGAUUUCAUUUAAUUAAUUGGACAGCUCUUGCGGUCGCACUAGUGUGGAAUUCUCGGGUGUCAAGG
# B4: ENSMUSG00000028439.177|Fam219a (ssRNA)
# RNA: GGGAGUUCUACAGUCCGACGAUCGCUUCGAUAUCCGCAUGCUAUAUGCACAUGUGUGUGCAUGUGUGUGUGCCUGUGUGUGUGCGUGUGCGUGUGUGUAUGUGUGUGCGUGUGUGUGUGUGUGUGUUGUACCCGAGUGUGUGUUGAGCCUAUCUGUCCAGGGAACCAGAUUGGUGUCCGAGAUGAGGAAAUGGCUGUGGCCUGGGAAAUCAGUGAGAGGCCGCUUGGGAAUGAGAAUGCAGUGGACUGAAAGCACAGCCUGGCCAUCUGGAACCUGGGUUCUGGUCCCAGCCUCGGCAUUCUCCUCUUGCGGUCGCACUAGUGUGGAAUUCUCGGGUGUCAAGG
# B5: ENSMUSG00000028439.180|Fam219a (ssRNA)
# RNA: GGGAGUUCUACAGUCCGACGAUCGCUUCGAUAUCCGCAUGCUAUGUGUGUGUGCCUGUGUGUGUGCGUGUGCGUGUGUGUAUGUGUGUGCGUGUGUGUGUGUGUGUGUUGUACCCGAGUGUGUGUUGAGCCUAUCUGUCCAGGGAACCAGAUUGGUGUCCGAGAUGAGGAAAUGGCUGUGGCCUGGGAAAUCAGUGAGAGGCCGCUUGGGAAUGAGAAUGCAGUGGACUGAAAGCACAGCCUGGCCAUCUGGAACCUGGGUUCUGGUCCCAGCCUCGGCAUUCUCCCUGAGCUCCUAAGCAAUCUCUUGCGGUCGCACUAGUGUGGAAUUCUCGGGUGUCAAGG
# B6: ENSMUSG00000028439.179|Fam219a (ssRNA)
# RNA: GGGAGUUCUACAGUCCGACGAUCGCUUCGAUAUCCGCAUGCUAUGUGCAUGUGUGUGUGCCUGUGUGUGUGCGUGUGCGUGUGUGUAUGUGUGUGCGUGUGUGUGUGUGUGUGUUGUACCCGAGUGUGUGUUGAGCCUAUCUGUCCAGGGAACCAGAUUGGUGUCCGAGAUGAGGAAAUGGCUGUGGCCUGGGAAAUCAGUGAGAGGCCGCUUGGGAAUGAGAAUGCAGUGGACUGAAAGCACAGCCUGGCCAUCUGGAACCUGGGUUCUGGUCCCAGCCUCGGCAUUCUCCCUGAGCUCCUACUCUUGCGGUCGCACUAGUGUGGAAUUCUCGGGUGUCAAGG
# B7: ENSMUSG00000028439.178|Fam219a (ssRNA)
# RNA: GGGAGUUCUACAGUCCGACGAUCGCUUCGAUAUCCGCAUGCUACAUGUGUGUGCAUGUGUGUGUGCCUGUGUGUGUGCGUGUGCGUGUGUGUAUGUGUGUGCGUGUGUGUGUGUGUGUGUUGUACCCGAGUGUGUGUUGAGCCUAUCUGUCCAGGGAACCAGAUUGGUGUCCGAGAUGAGGAAAUGGCUGUGGCCUGGGAAAUCAGUGAGAGGCCGCUUGGGAAUGAGAAUGCAGUGGACUGAAAGCACAGCCUGGCCAUCUGGAACCUGGGUUCUGGUCCCAGCCUCGGCAUUCUCCCUGAGCUCUUGCGGUCGCACUAGUGUGGAAUUCUCGGGUGUCAAGG
# B8: ENSMUSG00000043670.57|Diras1|205:210 (ssRNA)
# RNA: GGGAGUUCUACAGUCCGACGAUCGCUUCGAUAUCCGCAUGCUACCUGCCUCUUCACACCUCCAUAGCUUCAUCCUUUGCAGACCUCUCCCUCUAUAUCUCUUUGCUCCCCCACCCCCAUUCUAUCUGCACCCCACAACCACACACUGGAGGUUUGAUCCCUGUGGAUCUGAAAACAGGGACCUGGCUAAGGAACUGCUCAUCCCAGUCAGGCCCAGAGAGGUUACCUUGCCUCUCCAUCUCUGUCCCACACACCCCAGCCAUGCCCACUGUCCCUGUCCCUCACAUUCUAUCACUGUGACCUCCUCUUGCGGUCGCACUAGUGUGGAAUUCUCGGGUGUCAAGG
# B9: ENSMUSG00000032194.139|Kank2 (ssRNA)
# RNA: GGGAGUUCUACAGUCCGACGAUCGCUUCGAUAUCCGCAUGCUAGGAAAUGACCAACUUACAAGAAGUUAUGCUGACCUCCCUGUUCCCCACGGGGAGUGCUUGGCAGAGGAGACUACUUCUAGAAAUACUUUCAGACCUACAGACAAAAAAGAAAAAAGGCCAUUCCGGAGUGACUCCCAGCAUCACAGCCCAGAACCUCCUCCUCAAAGGAGAGUAAACAGAGACUGUGAUACUGACCAAGUACAGGCGCUCGCUAUGAAGCCCAUAUGUUCCUGAUUAAGAGCUGGCUGGCCUCAGAGCACCUCUUGCGGUCGCACUAGUGUGGAAUUCUCGGGUGUCAAGG
# B10: ENSMUSG00000004113.476|Cacna1b|225:230 (ssRNA)
# RNA: GGGAGUUCUACAGUCCGACGAUCGCUUCGAUAUCCGCAUGCUAAGAGAGAGAGAUCCAGUCAUGCAACACAAAUGGGAUCUACUUUUAAACAACAGUCCUUUGACUAGUUUGCUGCCUGAAUAAUAUUUACAAACUAAACUUUGGAUUCUGCUCUUGUUUCUACAAUGAUUUUUUGUAUAAAGCAAAGUCCUUGGAUUAAAUAAAAACAACCCAAAAAAAAAAUCAAAAUCAAAACCCAGGAUGCAACUGGGUGAUACCUGAGGACACACACACUCAGUGCGUCGGUGGAGAGGGUAUACUGCCUCUUGCGGUCGCACUAGUGUGGAAUUCUCGGGUGUCAAGG
# B11: ENSMUSG00000090935.398|Synj2bp (ssRNA)
# RNA: GGGAGUUCUACAGUCCGACGAUCGCUUCGAUAUCCGCAUGCUAAAUUUCCUUCUUUUCAGUAAAUUGGCCAGACUAUUAUUUUGACAUAAGAUUAUGAAGAGUUUUCCCGACAGUCUAGCAGUCACUUAACAGAUGUUGAUUGCACAUUAGUUUUGUCAGGACACCUUUAUAAAAAGAGAAAUGCACAUAUUUCAUCCAAAGGGACAUUGUGGUUACAGUUAGGAAGGAAACCCUUAAAAUGGAGUUAGUUAUCUAAGUGUAAGUUGUUUAUAUUACAGACAGCAAAAGAAAAUAGCUCCUGACUCUUGCGGUCGCACUAGUGUGGAAUUCUCGGGUGUCAAGG
# B12: ENSMUSG00000043670.39|Diras1 (ssRNA)
# RNA: GGGAGUUCUACAGUCCGACGAUCGCUUCGAUAUCCGCAUGCUAGCUCCUGCUCCUUCUCCCCCUCCUUCCUUCCUUUGCCUUGCCCCUCCCUCCUCCAUCUCUCUUCCCUCUUCCUGUCCCCACCAGCCUACAGUAAGGUUGGGCUCCAUCCCUGCCUCUUCACACCUCCAUAGCUUCAUCCUUUGCAGACCUCUCCCUCUAUAUCUCUUUGCUCCCCCACCCCCAUUCUAUCUGCACCCCACAACCACACACUGGAGGUUUGAUCCCUGUGGAUCUGAAAACAGGGACCUGGCUAAGGAACUCUCUUGCGGUCGCACUAGUGUGGAAUUCUCGGGUGUCAAGG
# B13: ENSMUSG00000061578.1409|Ksr2 (ssRNA)
# RNA: GGGAGUUCUACAGUCCGACGAUCGCUUCGAUAUCCGCAUGCUAGGACCUCAGGCCCACUGUUUUCUCCAUGUCUGUCUGUACUGACUGUUGCAGAAUGAGCUGAUGUAUGAUCUUGAUUCUCCAUUUUCCUUCUGGACCACAUGUCUCUUCCUUUUCCUUUUUAGAUCUGUCUUGCUCUCUGUCUCUCUCACUCAUUGCCAACAUGUUGCUGGGAAAGAAUAUUUGAUUUAGAUGCCAAUCAGGAAGGCAAGUAGGAUGGAUGGAUGAGUGAGUGGAUAGGUAGGUAUAUAAAUGGAUGGAUGCUCUUGCGGUCGCACUAGUGUGGAAUUCUCGGGUGUCAAGG
# Target: TDP-43 (Homo sapiens, UniProt Q13148 1-414)
# Experiment: RNA Bind-n-Seq with designed 260-mer pool; 25 mM Tris-HCl, 150 mM KCl, 3 mM MgCl2, BSA (printed 500 mg/mL), 20 units/mL SUPERase IN; pH not stated; 500 nM RNA pool, 1 h, 4 C; TDP-43 5, 50, 500 nM; high values mean tight binding
# Details: protein: recombinant; tags: SBP (GST cleaved off with PreScission; pGEX-GST-SBP)
# Outline: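 For each oligo, R gives binding as its mapped-read-normalized abundance after pulldown divided by its abundance in input. Bead-captured SBP-tagged TDP-43 (5, 50 or 500 nM) was incubated with 500 nM of an in vitro-transcribed 260-nt 3′ UTR oligo pool for 1 h at 4 °C in 25 mM Tris-HCl, 150 mM KCl, 3 mM MgCl2, BSA and SUPERase IN on streptavidin beads. Washed, biotin-eluted RNA was reverse transcribed, PCR-amplified and sequenced.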
# TDP-43, sequence (Q13148 whole entry): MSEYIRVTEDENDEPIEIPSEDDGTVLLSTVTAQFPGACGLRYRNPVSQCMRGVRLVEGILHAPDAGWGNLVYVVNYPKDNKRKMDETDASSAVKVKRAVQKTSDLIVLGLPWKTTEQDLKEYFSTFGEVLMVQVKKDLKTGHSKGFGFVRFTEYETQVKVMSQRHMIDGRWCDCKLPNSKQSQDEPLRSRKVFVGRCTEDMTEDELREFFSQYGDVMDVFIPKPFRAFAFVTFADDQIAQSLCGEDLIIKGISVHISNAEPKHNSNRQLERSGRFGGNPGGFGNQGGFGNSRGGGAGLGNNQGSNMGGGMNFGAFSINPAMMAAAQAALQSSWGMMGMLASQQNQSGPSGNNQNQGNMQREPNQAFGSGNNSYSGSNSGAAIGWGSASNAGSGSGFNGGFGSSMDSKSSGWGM
row,Binder,binding signal
1,B1,2.54 R (bound/input frequency ratio)
2,B2,0.691 R (bound/input frequency ratio)
3,B3,0.0736 R (bound/input frequency ratio)
4,B4,8.05 R (bound/input frequency ratio)
5,B5,5.95 R (bound/input frequency ratio)
6,B6,7.2 R (bound/input frequency ratio)
7,B7,9.43 R (bound/input frequency ratio)
8,B8,2.63 R (bound/input frequency ratio)
9,B9,0.307 R (bound/input frequency ratio)
10,B10,0.46 R (bound/input frequency ratio)
11,B11,0.033 R (bound/input frequency ratio)
12,B12,5.05 R (bound/input frequency ratio)
13,B13,1.55 R (bound/input frequency ratio)
